Shown are actives, neighbours in structure and some others; about 3.6% of the full set was active somewhere.
mHTT CaM bind: mHTT-calmodulin interaction abrogation; P42858; AlphaScreen His-mHTT/GST-CaM binding, luminescence; 190,000 tested, 3.6% active; inhibition, % at 15 µM
Pf apPOL inh: Pf-apPOL DNA polymerase inhibition; 210,000 tested, 0.25% active; Recombinant Pf-apPOL, molecular beacon fluorescence, 1.5 h; AID 1794808; inhibition, % at 10 µM
Large screens that a line does not name were inactive. Cut-off read from the data, not from the text of the source: active = inhibition above about 50%; inactive = the rest.

Cc1ccc([N+](=O)[O-])cc1NC(=O)c1cccc(C(=O)Nc2cc([N+](=O)[O-])ccc2C)n1	Pf apPOL inh 66.9
N#CC1=C(N)Oc2n[nH]c(-c3ccc(Br)cc3)c2C1c1ccsc1 (stereo not given)	none
O=C(O)CSc1ncnc2ccccc12	none
CCCNC(=O)c1ccc2c(c1)CCN2C(C)=O	none
C=CCNC(=O)C(=O)NCc1ccccc1OC	none
N#CC1=C(N)Oc2n[nH]c(-c3ccccn3)c2C1c1ccc(O)cc1 (stereo not given)	mHTT CaM bind 80.0
C[C@@H](c1ccccc1)N1C[C@H](COCc2ccccc2)Oc2cc(N3CCC[C@H]3CO)ccc2S1(=O)=O	none
O=C1C(c2cccnc2)N(Cc2ccccc2)C(=O)CN1c1ccccc1 (stereo not given)	none
COc1ccc(C(=O)C=Cc2ccc(OC)cc2OC)c(O)c1	none
O=C(NC1CC1)C1CCN(c2cnn(Cc3ccccc3)c(=O)c2)CC1	none
O=C(NCCc1c[nH]c2ccccc12)c1cc2n(n1)C(C(F)(F)F)CC(c1ccco1)N2 (stereo not given)	mHTT CaM bind 62
COc1ccc(C(=O)NCC(c2cccn2C)N2CCCC2)c(OC)c1OC (stereo not given)	none
COc1ccc(O)c(-c2cc(-c3ccccc3C)[nH]n2)c1	mHTT CaM bind 69
COc1cc(CN2CCc3nc(Nc4ccc(F)cc4)ncc3C2)ccc1OC(C)C	mHTT CaM bind 95
Cc1ccc(S(=O)(=O)N=C2C=CC(=O)C(Br)=C2)c(C)c1	mHTT CaM bind 93
CCC(=O)Nc1cc(C(=O)NCc2cc(F)cc(F)c2)c2ccc(C)nc2c1	mHTT CaM bind 54
CC1CCN(C(=O)CSc2cn(Cc3ccc(F)cc3)c3ccccc23)CC1	mHTT CaM bind 83
CCOc1ccccc1N1CCN(C(=O)CC(C)(C)C)C(C)C1=O (stereo not given)	none
O=C(NCCCN1CCCC1)C1CCCN(c2ncc(-c3ccc(F)cc3)cn2)C1 (stereo not given)	none
CC(C)c1ccc(CN2CC(C(=O)Nc3ccccc3)CC2=O)cc1 (stereo not given)	none
ClC(Cl)(Cl)CCCCn1nnc2ccccc21	mHTT CaM bind 100.0
O=C(c1cc([N+](=O)[O-])ccc1N1CCCC1)N1CCOCC1	none
O=C1C2C(c3ccccc3)CC=CC2[C@H](c2ccc(C(F)(F)F)cc2)N1Cc1ccccc1 (stereo not given in full)	none
COc1cc(C2Nc3c(F)cccc3C3C=CCC32)cc(Br)c1OC (stereo not given)	none
Cn1ncc(N2CCCC(C(=O)NCCCN3CCCCC3)C2)cc1=O (stereo not given)	none
O=C(Nc1cccc(Cl)c1)/C(=C/c1ccco1)NC(=O)c1cccs1	none
CN1CCc2cc(C(CNC(=O)c3cccs3)N3CCOCC3)ccc21 (stereo not given)	mHTT CaM bind 95
Cc1ccc(NC(=O)CCS(=O)(=O)c2ccc(Br)cc2)nc1	none
CC(C)C(=O)Nc1cccc(N2CCCN(Cc3cccc(F)c3)C2=O)c1	none
N#Cc1nc(COc2ccccc2Cl)oc1NCc1cccnc1	none
CC(O)CNC(=O)C(=O)Nc1ccccc1 (stereo not given)	none
CC(=O)N1CCC2(CC1)N=C(c1ccccc1)CC(c1cc(Cl)ccc1O)N2 (stereo not given)	mHTT CaM bind 65.4
CC1(CNC(=O)NCCc2ccccc2)CCOCC1	none
CC1=C(C(=O)Nc2ccccn2)C(c2ccc(OCc3ccccc3)cc2)n2nnnc2N1 (stereo not given)	none
CCCCCc1cc(=O)oc2c(C(CCN3CCCCC3)c3ccc(OC)cc3)c(OC)cc(OC)c12 (stereo not given)	mHTT CaM bind 100.1
Cc1ccsc1C(=O)N1CCCN(C2CCN(Cc3ccc(F)cc3)C2=O)CC1 (stereo not given)	mHTT CaM bind 64.1
C[C@H](c1ccccc1)N1C[C@@H](COCc2ccccc2)Oc2cc(N3CC[C@H](N(C)C)C3)ccc2S1(=O)=O	none
N#CC1=C(S)NC(O)(c2ccccc2)C([n+]2cccc3cc(Cl)ccc32)C1c1cccnc1 (stereo not given)	mHTT CaM bind 59
CCc1sc(/C=C(/C#N)C(N)=S)cc1Br	none (no result: Pf apPOL inh)
COc1ccc(C(CC(=O)c2ccc(F)cc2)CC(=O)c2ccc(F)cc2)cc1Br	none (no result: mHTT CaM bind)
CC(C)C(=O)N(C)CC(=O)N1N=C(c2ccccc2F)CC1c1ccc(F)cc1 (stereo not given)	none
CC(C)CC(C(=O)Nc1nc2ccccc2s1)N1C(=O)c2ccccc2C1=O (stereo not given)	mHTT CaM bind 99
Cc1ccc(Nc2cc(C(=O)N3CCSCC3)nc3ccccc23)cc1	none
Cc1cc([N+](=O)[O-])ccc1NC(=O)C1COc2ccccc2O1 (stereo not given)	none
CCCCC[C@@H](C)N1C[C@@H](COCc2ccccc2)Oc2cc(N3CCC[C@H]3C(N)=O)ccc2S1(=O)=O	none
O=C1c2[nH]nc(-c3ccccc3)c2C(c2ccccc2)N1c1ccccc1 (stereo not given)	none
Cc1cccc(C(=O)N2CCC3(CC2)NC(=O)c2cc(F)ccc2N3C)c1	none
CC(C)c1ccc(C2C3CCCC=C3C(C#N)=C(N)C2(C#N)C#N)cc1 (stereo not given)	mHTT CaM bind 55
Cc1ccccc1C1=N/C(=C/c2coc3ccccc3c2=O)C(=O)O1	none
O=C1CC(c2c[nH]c3ccccc23)C(=O)N1c1ccc(O)cc1 (stereo not given)	mHTT CaM bind 77
CCOC(=O)/C=C1\CN(Cc2ccccc2)S(=O)(=O)c2ccc(C(F)(F)F)cc21	none
O=C(NCCCN1CCCc2ccccc21)C1CCc2nc(N3CCOCC3)ncc2C1 (stereo not given)	none
O=C(Nc1ccccc1[N+](=O)[O-])c1ccc(Cl)c(S(=O)(=O)Nc2ccc(Cl)cc2)c1	mHTT CaM bind 86.4
Cc1ccc(O)c(N=Cc2cc(I)ccc2O)c1	mHTT CaM bind 63
CCN1C(=O)CCC2(CNS(=O)(=O)c3cccnc3)CCCC12 (stereo not given)	none
COc1cc(OC)c(C2SCCN2S(=O)(=O)c2ccc(Br)cc2)cc1OC (stereo not given)	mHTT CaM bind 51.0
CC(C)c1nc(N2CCCC2=O)sc1C(=O)N1CCN(c2ccc(F)cc2)CC1	none

Compound activity from PubChem BioAssay.
